Assay results reported in PubChem BioAssay (EPA / NIEHS).
Active and inactive are the calls of the source. The calls were made as follows: active = hit-call score of the fitted dose curve at least 0.9, where 1 is the maximum; inactive = score below 0.9.

Tests used:
[1] = target: Transcription factor E2F1 (Homo sapiens) (UniProt Q01094); assay: ATG_E2F_CIS: Attagene CIS-FACTORIAL HepG2 Assay for human E2F Transcription Factor 1 (AID 2282935); conditions: HepG2 Attagene cis-reporter, E2F reporter RNA transcripts; actives raise or lower the signal
How it was run: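 Measures reporter transcript levels via RT-PCR with capillary electrophoresis detection in HepG2 cells harboring cis-regulated reporter units; 24 h post-dose; bidirectional curve fitting with DMSO as baseline.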

[2] = ATG_E_Box_CIS: Attagene CIS-FACTORIAL HepG2 Assay for human Enhancer Box (E-box) (AID 2282936); conditions: HepG2 E-box cis-reporter transcription, actives raise or lower the signal
How it was run: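 First, HepG2 cells receive multiple cis-regulated reporter constructs by transient transfection. Next, chemicals are applied for 24 h. Finally, reporter mRNA is quantified via RT-PCR and capillary electrophoresis, with DMSO as baseline.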

[3] = ATG_M_61_CIS: Attagene CIS-FACTORIAL HepG2 Assay for M61 Transcription Factor (Internal Marker) (AID 2282937); conditions: HepG2 Attagene CIS-FACTORIAL M61 internal marker reporter; actives raise or lower the signal
How it was run: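 Transfect HepG2 with MRTUs; dose 24 h; isolate RNA; reverse-transcribe with DNase I treatment; PCR-amplify, FAM-label and cut with HpaI for 2 h at 37 C; resolve by CE. Bidirectional fitting against DMSO.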

[4] = ATG_EGR_CIS: Attagene CIS-FACTORIAL HepG2 Assay for human Early Growth Response 1 (EGR1) (AID 2282938); conditions: HepG2 Attagene CIS-FACTORIAL EGR reporter mRNA; actives raise or lower the signal
How it was run: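 After a 24 h treatment of transiently transfected HepG2 cells, total RNA was reverse-transcribed and reporter sequences PCR-amplified, labelled and run on capillary electrophoresis. Reporters sit under cis-regulatory promoters sensing endogenous factors.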

[5] = ATG_M_19_CIS: Attagene CIS-FACTORIAL HepG2 Assay for M19 Transcription Factor (Internal Marker) (AID 2282939); conditions: HepG2 Attagene CIS-FACTORIAL M19 internal marker reporter; actives raise or lower the signal
How it was run: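 Signals come from fluorescence of labelled reporter-specific PCR fragments resolved by capillary electrophoresis, following 24 h treatment of HepG2 cells transfected with cis-promoter reporter units; activity was fitted in both directions relative to DMSO.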

[6] = ATG_ERE_CIS: Attagene CIS-FACTORIAL HepG2 Assay for Estrogen Response Element (ERE) (AID 2282940); conditions: HepG2 ERE cis-reporter, Attagene RNA transcript; actives raise or lower the signal
How it was run: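 Fluorescence of capillary-separated, FAM-labelled reporter cDNA fragments indicates reporter mRNA levels in HepG2 cells exposed to chemicals for 24 h. Transient transfection with cis-regulated units; data fitted in both directions against DMSO.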

[7] = ATG_Ets_CIS: Attagene CIS-FACTORIAL HepG2 Assay for human Erythroblast Transformation Specific (ETS) (AID 2282941); conditions: HepG2 ETS cis-reporter transcription, actives raise or lower the signal
How it was run: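 HepG2 cells transiently transfected with cis-promoter reporter transcription units were dosed for 24 h; reporter mRNA was measured by RT-PCR, 6-FAM primer extension, HpaI digestion and capillary electrophoresis, with bidirectional fitting against DMSO baseline.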

[8] = target: Hepatocyte nuclear factor 3-beta (Homo sapiens) (UniProt Q9Y261); assay: ATG_FoxA2_CIS: Attagene CIS-FACTORIAL HepG2 Assay for human Forkhead box A2 (FOXA2) (AID 2282942); conditions: HepG2 cis-reporter transcription factor activity, 24 h; actives raise or lower the signal
How it was run: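 24 h dosing of HepG2 bearing cis-reporter constructs; mRNA readout by RT-PCR/CE fluorescence; bidirectional fit, DMSO baseline.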

[9] = ATG_FoxO_CIS: Attagene CIS-FACTORIAL HepG2 Assay for human Forkhead box O (FoxO) (AID 2282943); conditions: HepG2 Attagene cis-reporter, FoxO element, mRNA; actives raise or lower the signal
How it was run: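 HepG2 cells transiently transfected with cis-element-driven reporter units report endogenous FoxO activity. After 24 h chemical exposure, reporter mRNA quantified by RT-PCR, fluorescent labeling, HpaI digestion and capillary electrophoresis; bidirectional fit versus DMSO.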

[10] = ATG_GATA_CIS: Attagene CIS-FACTORIAL HepG2 Assay for human GATA Binding Protein (AID 2282944); conditions: HepG2 GATA cis-element reporter, Attagene multiplex mRNA; actives raise or lower the signal
How it was run: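 After transfecting HepG2 cells with multiple cis-regulated reporter units, chemicals are dosed for 24 h; isolated RNA undergoes RT-PCR and fluorescent labeling before capillary electrophoresis, with activity expressed against DMSO.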

[11] = ATG_GLI_CIS: Attagene CIS-FACTORIAL HepG2 Assay for human Zinc Finger Protein GLI1 (AID 2282945); conditions: HepG2, Attagene cis-factorial reporter mRNA, GLI element; actives raise or lower the signal
How it was run: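 Transiently transfected HepG2 cells report endogenous transcription factor activity via cis-element-driven reporter units. After 24 h compound exposure, reporter mRNA was measured by RT-PCR with capillary electrophoresis; bidirectional fitting against DMSO baseline.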

[12] = target: Bile acid receptor (Homo sapiens) (UniProt Q96RI1); assay: ATG_IR1_CIS: Attagene CIS-FACTORIAL HepG2 Assay for human Nuclear Receptor Subfamily 1 Group H Member 4 (NR1H4), IR1 submotif (AID 2282946); conditions: IR1 reporter transcription, actives raise or lower the signal
How it was run: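 HepG2 cells transiently transfected with multiple cis-promoter-driven reporter units to measure endogenous transcription factor activity; 24 h exposure. Reporter mRNA read by RT-PCR, FAM labelling, HpaI digestion and capillary electrophoresis. Bidirectional fit versus DMSO.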

[13] = ATG_GRE_CIS: Attagene CIS-FACTORIAL HepG2 Assay for human Glucocorticoid Response Elements (GRE) (AID 2282947); conditions: HepG2 GRE cis-reporter, Attagene multiplex mRNA; actives raise or lower the signal
How it was run: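 Endogenous transcription factor activity is read through cis-element reporter constructs transiently transfected into HepG2 cells. After 24 h treatment, labelled RT-PCR products are resolved by capillary electrophoresis; DMSO sets baseline for bidirectional curve fitting.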

[14] = ATG_ISRE_CIS: Attagene CIS-FACTORIAL HepG2 Assay for human Interferon Regulatory Factor 1 (IRF1) binding to an Interferon-Stimulated Response Element (ISRE) (AID 2282948); conditions: HepG2 ISRE cis-reporter (Attagene), mRNA transcription readout; actives raise or lower the signal
How it was run: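 HepG2 cells transiently transfected with multiplexed cis-promoter reporter units; after 24 h compound exposure, reporter mRNA quantified by RT-PCR, FAM labelling, HpaI digestion and capillary electrophoresis. Bidirectional fit versus DMSO baseline.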

[15] = ATG_M_32_CIS: Attagene CIS-FACTORIAL HepG2 Assay for M32 Transcription Factor (Internal Marker) (AID 2282949); conditions: HepG2 Attagene cis-factorial M32 reporter, mRNA; actives raise or lower the signal;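 also: background control marker of the multiplexed CIS panel rather than a real target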
How it was run: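 Internal background marker read-out: RT-PCR/capillary electrophoresis fluorescence of reporter transcripts from transiently transfected HepG2 cells after 24 h chemical exposure. Activity fitted bidirectionally relative to DMSO negative control.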

[16] = ATG_M_06_CIS: Attagene CIS-FACTORIAL HepG2 Assay for M06 Transcription Factor (Internal Marker) (AID 2282950); conditions: HepG2 Attagene CIS-FACTORIAL M06 internal marker reporter; actives raise or lower the signal
How it was run: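 HepG2 liver cells, 24 h exposure. Reporter transcripts from transfected cis-element constructs quantified by RT-PCR/capillary electrophoresis fluorescence. Bidirectional curve fit against DMSO.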

[17] = target: Hypoxia-inducible factor 1-alpha (Homo sapiens) (UniProt Q16665); assay: ATG_HIF1a_CIS: Attagene CIS-FACTORIAL HepG2 Assay for human Hypoxia Inducible Factor 1 (HIF1A) (AID 2282951); conditions: HepG2 Attagene cis-factorial HIF1a reporter transcription; actives raise or lower the signal
How it was run: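 After 24 h chemical exposure of reporter-transfected HepG2 cells, reporter cDNA was PCR-amplified, labelled by 6-FAM primer extension (2 min 95 C, 20 s 68 C, 10 min 72 C), HpaI-cut (2 h, 37 C) and analysed by CE.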

[18] = target: Hepatocyte nuclear factor 6 (Homo sapiens) (UniProt Q9UBC0); assay: ATG_HNF6_CIS: Attagene CIS-FACTORIAL HepG2 Assay for human Hepatocyte Nuclear Factor 6 (HNF6) (AID 2282952); conditions: HepG2 Attagene cis-factorial HNF6 reporter transcription; actives raise or lower the signal
How it was run: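 Reporter mRNA induction or loss in HepG2 after 24 h exposure; transient cis-MRTU transfection; fragments quantified by capillary electrophoresis; bidirectional analysis, DMSO as negative control.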

[19] = target: Heat shock factor protein 1 (Homo sapiens) (UniProt Q00613); assay: ATG_HSE_CIS: Attagene CIS-FACTORIAL HepG2 Assay for human Heat Shock Transcription Factor 1 (HSE) (AID 2282953); conditions: HepG2 HSE cis-reporter, Attagene RNA transcription; actives raise or lower the signal
How it was run: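 Endogenous transcription factor activity captured via cis-promoter reporter units transfected into HepG2; treatment lasted 24 h. Fluorescence intensity of reporter fragments analysed with bidirectional curve fitting, DMSO baseline.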

[20] = ATG_MRE_CIS: Attagene CIS-FACTORIAL HepG2 Assay for human Metal Responsive Element (MRE) (AID 2282954); conditions: HepG2 MRE cis-reporter transcription, Attagene multiplex; actives raise or lower the signal
How it was run: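 Fluorescent reporter fragments separated by capillary electrophoresis give mRNA induction for the MRE unit after 24 h treatment of transfected HepG2 cells. Endogenous transcription-factor activity is read; DMSO serves as negative control and baseline.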

Sequence of Hepatocyte nuclear factor 6 (Homo sapiens) (Q9UBC0 whole entry, looked up, the tested form may be a part): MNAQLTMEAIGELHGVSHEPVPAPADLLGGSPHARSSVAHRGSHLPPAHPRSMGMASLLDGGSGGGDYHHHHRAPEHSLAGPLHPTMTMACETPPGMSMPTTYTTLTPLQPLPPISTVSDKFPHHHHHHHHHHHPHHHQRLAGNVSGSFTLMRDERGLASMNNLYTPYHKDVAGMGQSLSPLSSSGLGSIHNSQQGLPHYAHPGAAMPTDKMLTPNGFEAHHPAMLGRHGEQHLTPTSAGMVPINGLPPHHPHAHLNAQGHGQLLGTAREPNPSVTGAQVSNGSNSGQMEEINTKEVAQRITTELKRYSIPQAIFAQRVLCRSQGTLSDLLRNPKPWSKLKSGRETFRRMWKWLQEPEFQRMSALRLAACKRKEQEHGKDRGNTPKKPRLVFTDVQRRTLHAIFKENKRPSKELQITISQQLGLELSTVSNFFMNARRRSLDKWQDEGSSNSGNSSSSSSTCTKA
Sequence of Heat shock factor protein 1 (Homo sapiens) (Q00613 whole entry, looked up, the tested form may be a part): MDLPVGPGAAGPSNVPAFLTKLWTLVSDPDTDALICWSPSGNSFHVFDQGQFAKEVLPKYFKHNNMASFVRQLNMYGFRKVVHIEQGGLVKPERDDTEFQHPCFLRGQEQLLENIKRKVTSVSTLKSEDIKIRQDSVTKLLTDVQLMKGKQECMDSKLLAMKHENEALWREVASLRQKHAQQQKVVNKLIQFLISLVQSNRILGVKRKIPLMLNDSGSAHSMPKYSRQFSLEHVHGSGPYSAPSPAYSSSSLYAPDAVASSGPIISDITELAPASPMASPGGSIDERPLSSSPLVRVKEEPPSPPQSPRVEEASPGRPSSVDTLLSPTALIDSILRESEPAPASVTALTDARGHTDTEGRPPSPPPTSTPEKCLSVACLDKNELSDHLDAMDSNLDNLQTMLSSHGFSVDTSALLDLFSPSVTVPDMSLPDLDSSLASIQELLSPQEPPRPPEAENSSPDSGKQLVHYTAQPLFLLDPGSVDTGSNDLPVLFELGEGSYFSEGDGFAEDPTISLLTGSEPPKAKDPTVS
Sequence of Hepatocyte nuclear factor 3-beta (Homo sapiens) (Q9Y261 whole entry, looked up): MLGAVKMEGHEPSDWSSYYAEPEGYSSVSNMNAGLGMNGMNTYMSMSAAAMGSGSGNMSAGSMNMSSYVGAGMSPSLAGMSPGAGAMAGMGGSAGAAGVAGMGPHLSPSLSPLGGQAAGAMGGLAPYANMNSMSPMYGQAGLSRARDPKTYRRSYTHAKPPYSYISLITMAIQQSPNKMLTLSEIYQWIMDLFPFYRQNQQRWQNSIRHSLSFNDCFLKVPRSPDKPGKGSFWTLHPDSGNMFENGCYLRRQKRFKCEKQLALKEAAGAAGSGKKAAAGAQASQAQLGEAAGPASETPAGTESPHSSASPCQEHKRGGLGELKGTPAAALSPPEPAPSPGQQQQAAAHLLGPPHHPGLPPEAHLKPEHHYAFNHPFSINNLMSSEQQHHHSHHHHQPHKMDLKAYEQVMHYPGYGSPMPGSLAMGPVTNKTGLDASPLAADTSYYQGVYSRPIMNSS
Sequence of Bile acid receptor (Homo sapiens) (Q96RI1 whole entry, looked up): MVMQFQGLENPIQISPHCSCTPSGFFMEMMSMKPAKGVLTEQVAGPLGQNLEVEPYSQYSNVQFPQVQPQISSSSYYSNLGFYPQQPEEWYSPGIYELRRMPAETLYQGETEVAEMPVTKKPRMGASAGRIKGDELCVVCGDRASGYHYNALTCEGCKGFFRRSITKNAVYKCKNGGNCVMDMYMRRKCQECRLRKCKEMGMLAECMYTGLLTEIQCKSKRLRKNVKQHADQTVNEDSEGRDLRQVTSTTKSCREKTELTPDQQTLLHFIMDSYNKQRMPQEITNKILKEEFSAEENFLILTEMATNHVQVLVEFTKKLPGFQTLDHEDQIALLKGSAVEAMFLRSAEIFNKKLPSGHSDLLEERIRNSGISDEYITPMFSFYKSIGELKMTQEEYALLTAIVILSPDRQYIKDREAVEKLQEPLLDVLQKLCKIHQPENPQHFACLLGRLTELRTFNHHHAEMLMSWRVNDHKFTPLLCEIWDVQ
Sequence of Transcription factor E2F1 (Homo sapiens) (Q01094 whole entry, looked up): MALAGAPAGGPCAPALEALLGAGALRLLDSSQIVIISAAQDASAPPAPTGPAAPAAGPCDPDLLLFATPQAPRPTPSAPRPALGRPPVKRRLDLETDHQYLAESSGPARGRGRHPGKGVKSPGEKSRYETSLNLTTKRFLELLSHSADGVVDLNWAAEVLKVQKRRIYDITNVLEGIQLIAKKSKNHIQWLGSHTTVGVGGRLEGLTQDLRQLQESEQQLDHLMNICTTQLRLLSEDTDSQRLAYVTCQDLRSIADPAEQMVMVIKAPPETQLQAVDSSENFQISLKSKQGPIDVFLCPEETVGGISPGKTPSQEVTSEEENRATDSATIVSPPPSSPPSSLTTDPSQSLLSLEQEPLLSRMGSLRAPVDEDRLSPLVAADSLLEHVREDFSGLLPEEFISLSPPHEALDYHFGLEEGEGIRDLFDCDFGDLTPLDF
Sequence of Hypoxia-inducible factor 1-alpha (Homo sapiens) (Q16665 whole entry, looked up): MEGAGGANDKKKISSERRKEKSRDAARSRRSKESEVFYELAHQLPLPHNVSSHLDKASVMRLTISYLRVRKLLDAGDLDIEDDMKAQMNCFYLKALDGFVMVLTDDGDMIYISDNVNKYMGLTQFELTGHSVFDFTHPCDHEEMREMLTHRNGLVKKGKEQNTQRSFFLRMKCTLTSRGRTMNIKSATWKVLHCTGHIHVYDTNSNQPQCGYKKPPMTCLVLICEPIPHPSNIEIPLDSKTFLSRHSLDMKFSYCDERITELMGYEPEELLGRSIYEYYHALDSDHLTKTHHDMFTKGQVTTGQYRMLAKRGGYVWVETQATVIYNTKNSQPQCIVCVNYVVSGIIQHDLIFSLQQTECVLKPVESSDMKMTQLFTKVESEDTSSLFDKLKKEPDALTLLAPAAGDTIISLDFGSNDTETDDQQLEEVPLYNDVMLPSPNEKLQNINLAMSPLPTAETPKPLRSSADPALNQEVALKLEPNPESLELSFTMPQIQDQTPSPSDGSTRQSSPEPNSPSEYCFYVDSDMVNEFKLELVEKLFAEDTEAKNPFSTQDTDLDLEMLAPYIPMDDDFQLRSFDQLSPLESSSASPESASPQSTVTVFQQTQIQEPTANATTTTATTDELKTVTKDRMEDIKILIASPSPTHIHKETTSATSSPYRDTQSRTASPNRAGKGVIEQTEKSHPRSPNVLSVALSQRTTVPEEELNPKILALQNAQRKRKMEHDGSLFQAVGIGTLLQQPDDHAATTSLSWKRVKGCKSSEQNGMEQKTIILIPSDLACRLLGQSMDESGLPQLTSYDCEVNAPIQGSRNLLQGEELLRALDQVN

COc1cc(S(=O)(=O)O)c(C)cc1N=Nc1c(O)ccc2cc(S(=O)(=O)O)ccc12
outcome [1]: inactive
outcome [2]: inactive
outcome [3]: inactive
outcome [4]: inactive
outcome [5]: inactive
outcome [6]: inactive
outcome [7]: inactive
outcome [8]: inactive
outcome [9]: inactive
outcome [10]: inactive
outcome [11]: inactive
outcome [12]: inactive
outcome [13]: inactive
outcome [14]: inactive
outcome [15]: inactive
outcome [16]: inactive
AC50 [17]: 5.78 µM (active)
outcome [18]: inactive
outcome [19]: inactive
outcome [20]: inactive

COC(=O)c1ccc(O)cc1
outcome [1]: inactive
outcome [2]: inactive
outcome [3]: inactive
outcome [4]: inactive
outcome [5]: inactive
AC50 [6]: 67.4 µM (active)
outcome [7]: inactive
outcome [8]: inactive
outcome [9]: inactive
outcome [10]: inactive
outcome [11]: inactive
outcome [13]: inactive
outcome [14]: inactive
outcome [15]: inactive
outcome [16]: inactive
outcome [18]: inactive
outcome [19]: inactive
outcome [20]: inactive

CC(C)c1ccc(C(=O)N=C(N)N)cc1S(C)(=O)=O
outcome [1]: inactive
outcome [2]: inactive
outcome [3]: inactive
outcome [4]: inactive
outcome [5]: inactive
AC50 [6]: 71.7 µM (active)
outcome [8]: inactive
outcome [9]: inactive
outcome [10]: inactive
outcome [11]: inactive
outcome [13]: inactive
outcome [14]: inactive
outcome [15]: inactive
outcome [16]: inactive
outcome [17]: inactive
outcome [18]: inactive
outcome [19]: inactive
outcome [20]: inactive

CC(=O)OCCOCCOCCOC(C)=O
outcome [1]: inactive
outcome [2]: inactive
outcome [3]: inactive
outcome [4]: inactive
outcome [5]: inactive
outcome [6]: inactive
outcome [8]: inactive
outcome [9]: inactive
outcome [10]: inactive
outcome [11]: inactive
outcome [12]: inactive
outcome [14]: inactive
outcome [15]: inactive
outcome [16]: inactive
outcome [18]: inactive
outcome [20]: inactive

Cc1ccccc1Cl
outcome [1]: inactive
outcome [3]: inactive
outcome [4]: inactive
outcome [5]: inactive
outcome [6]: inactive
outcome [7]: inactive
outcome [8]: inactive
outcome [9]: inactive
outcome [10]: inactive
outcome [11]: inactive
outcome [12]: inactive
outcome [13]: inactive
outcome [14]: inactive
outcome [15]: inactive
outcome [16]: inactive
outcome [18]: inactive
outcome [19]: inactive
outcome [20]: inactive

NS(=O)(=O)c1cc2c(cc1Cl)NCNS2(=O)=O
outcome [1]: inactive
outcome [2]: inactive
outcome [3]: inactive
outcome [4]: inactive
outcome [5]: inactive
outcome [6]: inactive
outcome [8]: inactive
outcome [10]: inactive
outcome [11]: inactive
AC50 [12]: 3.7 µM (active)
outcome [13]: inactive
outcome [14]: inactive
outcome [15]: inactive
outcome [16]: inactive
outcome [18]: inactive
outcome [20]: inactive

Cc1c(C(=O)O)c(O)cc2c1C(=O)c1c(O)c([C@@H]3O[C@H](CO)[C@@H](O)[C@H](O)[C@H]3O)c(O)c(O)c1C2=O
outcome [1]: inactive
outcome [3]: inactive
outcome [4]: inactive
outcome [5]: inactive
outcome [6]: inactive
outcome [7]: inactive
outcome [8]: inactive
outcome [9]: inactive
outcome [10]: inactive
outcome [11]: inactive
outcome [12]: inactive
outcome [13]: inactive
outcome [14]: inactive
outcome [15]: inactive
outcome [16]: inactive
outcome [18]: inactive
outcome [20]: inactive
